Screening results as filed in PubChem BioAssay.
Compounds with a hit are over-represented: about 2.4% of the library has one in this group of screens.
D2 ag-1: human D2 receptor agonism in beta-arrestin assay | P14416 | DiscoveRx PathHunter D2 beta-arrestin, luminescence, 90 min; 100% = 57 uM dopamine signal | activation, % (concentration not given with the values) | hit rate 0.084% among 360,000; in the data active = activation above about 40%
Target sequence (P14416 whole entry, looked up): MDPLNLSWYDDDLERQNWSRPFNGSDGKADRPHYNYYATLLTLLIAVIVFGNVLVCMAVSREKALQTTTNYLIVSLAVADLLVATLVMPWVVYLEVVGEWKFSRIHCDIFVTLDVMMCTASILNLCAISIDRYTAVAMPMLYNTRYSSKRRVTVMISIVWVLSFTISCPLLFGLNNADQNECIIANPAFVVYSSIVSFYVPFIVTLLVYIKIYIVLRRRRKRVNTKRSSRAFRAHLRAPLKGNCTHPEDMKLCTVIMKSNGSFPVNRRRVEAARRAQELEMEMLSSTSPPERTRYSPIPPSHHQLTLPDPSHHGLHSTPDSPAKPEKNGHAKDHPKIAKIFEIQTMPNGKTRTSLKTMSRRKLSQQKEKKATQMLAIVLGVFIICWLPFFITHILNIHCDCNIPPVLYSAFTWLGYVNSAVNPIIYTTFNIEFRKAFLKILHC
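DiscoveRx PathHunter D2 beta-arrestin cells (2,100/well) attached overnight, then compound-stimulated 90 min at 37 C in HBSS/10 mM HEPES/0.1% Tween-20 buffer; beta-galactosidase complementation read by luminescence after 1 h at ambient temperature. Dopamine 57 uM final (EC100) as control.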
D2 ag-2: D2 dopamine receptor (human) agonism. P14416. HEK293 T-REx D2 cells, calcium flux agonist mode. activation, % at 2 µM. hit rate 0.53% among 340,000;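 active = activation over 3 SD above normal in the single-dose calcium agonist read, cut at about 30% in these data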; also: 0% is about no effect
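Calcium-flux readout, 1 cycle/sec over 180 s following compound pin transfer, in inducible HEK293 Trex D2 cells (force-coupled); dopamine controls included. Positive calcium responses during this window marked compounds as potential agonists.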
D2 PAM-1: positive allosteric modulators of human D2 dopamine receptor | DiscoveRx D2 beta-arrestin cells, luminescence, 90 min; 100% = 57 uM dopamine signal | potentiation, % (no concentration beside the values) | hit rate 0.23% among 360,000 | P14416; in the data active = potentiation above about 50%
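PathHunter beta-arrestin assay in DiscoveRx D2 cells. Compounds were added with an EC20 of dopamine (50 nM final) for 90 min at 37 deg C. Luminescence was read 1 h after detection reagent, with 57 uM dopamine as the EC100 control.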
D2 PAM-2: D2 dopamine receptor (human) potentiation | P14416 | HEK293 T-REx D2, calcium flux, EC20 dopamine potentiation | potentiation, % at 10 µM | hit rate 0.34% among 340,000 | AID 485347;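 active = potentiation over 3 SD above the plate norm, cut at about 30% in these data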; also: 0% is about no effect
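Potentiation of an EC20 dopamine calcium response is measured in a force-coupled, tetracycline-inducible Hek293 Trex D2 line. Compound-only kinetic reads over 180 s flag agonists before dopamine addition.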
D2 antag: antagonizes the human D2 dopamine receptor; HEK293 TREx D2 cells, calcium flux, dopamine EC80; inhibition, % at 10 µM; hit rate 2% among 340,000; AID 485344; in the data active = inhibition above about 30%; inactive = below that, where a call was filed; also: 0% is about no effect
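Read-out: kinetic calcium fluorescence (1 cycle/s) in inducible HEK293 T-REx D2 cells after an EC80 dopamine addition that followed 180 s compound preincubation. Loss of the dopamine response indicates antagonism.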
* hit, by the source's call; ? = inconclusive; . = not tested or not shown.

SMILES	D2 ag-1	D2 ag-2	D2 PAM-1	D2 PAM-2	D2 antag
COc1ccccc1C(=O)COC(=O)CCN=C1NS(=O)(=O)c2ccccc21	2	0	-16	-3	-14
CCOC(=O)c1c(C)n(-c2ccccc2)c2ccc(OC(=O)c3ccccc3)cc12	.	1	.	-2	.
O=c1oc(C2(O)CCCCC2)cc2ccc(/C=C/c3ccc(F)cc3)cc12	-5	0	-10	7	1
Cc1oc(-c2ccccc2)nc1CSc1nc2c(c(=O)[nH]1)CCC2	2	0	-2	6	35*
COc1ccc(CC(=O)OCC(=O)NCc2ccco2)cc1	3	0	-7	-14	36*
CNCCC=C1c2ccccc2CCc2ccccc21	-6	2	-35	-27	42*
CC(C)N1CCc2c(sc(NC(=O)CCc3ccccc3)c2C(N)=O)C1	-1	-1	-4	25	10
CC(C)C(NC(=O)CN(c1cccc(F)c1)S(C)(=O)=O)C(C)C	-3	0	1	20	39*
Cc1ccccc1NC1=NC(=S)N(CC(N)=O)C12CCOC(C)(C)C2 (stereo not given)	-3	1	-6	-8	44*
Cc1ccc(N=C(NOC(=O)c2ccccc2)c2nonc2N)c(C)c1	11	0	95*	-1	-19
CCC(=O)c1ccccc1OCCN1CCN(CC)CC1	1	-1	-13	-20	38*
COc1ccc2c3c(cccc13)OC2=O	0	-1	-1	9	5
COc1cccc(/C=N/NC(=O)CN2CC(c3ccccc3)CC2=O)c1OC (stereo not given)	-6	-1	-15	-28	38*
O=C(NCCN1CCOCC1)C(=O)NCC1OCCN1S(=O)(=O)c1ccccc1 (stereo not given)	1	1	-7	-3	-15
Oc1cccc(Nc2nc(N3CCOCC3)nc(N3CCOCC3)n2)c1	3	1	5	-4	36*
Cn1nnnc1SCC(=O)NC1CCCc2ccccc21 (stereo not given)	0	0	-5	23	-6
COc1ccc(C(=O)NCc2cccnc2)cc1Br	-2	1	-7	-5	-2
CCN1CCc2c(sc(NC(=O)CSc3ccccc3)c2-c2nc3ccccc3s2)C1	.	.	.	-23	.
COc1ccccc1NC(=O)CN1C(=O)COc2ccc(S(=O)(=O)N3CCC(C)CC3)cc21	-1	0	-5	-1	-10
Cc1c(Cc2ccccc2)sc(/N=C/c2c(O)ccc3ccccc23)c1C(N)=O	-2	1	57*	-9	-7
CCC(C)NC(=O)Cn1c(=O)n(CCCCCC(=O)NCc2ccccc2Cl)c(=O)c2sccc21 (stereo not given)	.	0	.	7	.
COc1ccc(N2CCN(CCCNC(=O)c3cc4sccc4n3C)CC2)cc1	4	38*	-22	-27	40*
O=C(CCC1N=C2c3ccccc3N=C(SCc3ccc(F)cc3)N2C1=O)NC1CCCCC1 (stereo not given)	.	0	.	10	.
CCCNC(=O)C1(C)CCN(C(=O)c2ccc(C)c(F)c2)C1 (stereo not given)	-2	.	-6	.	.
CCOc1ccccc1NC(=O)CSc1nc2cc(OC)c(OC)cc2c2nc(-c3ccccc3)nn12	.	0	.	11	.
SMILES	D2 ag-1	D2 ag-2	D2 PAM-1	D2 PAM-2	D2 antag
COc1ccc(CC2CC(=O)N(c3ccc(C)cc3)C2=O)cc1 (stereo not given)	7	0	-2	0	-7
Cc1cccc(N=c2c([N+](=O)[O-])nn(-c3ccc(Cl)cc3)n2O)c1	11	1	?	2	10
COc1ccc(C(=O)COc2nc(C)cc(C)c2C#N)cc1	-4	0	-4	0	35*
CCN(CC)Cc1nc2c(c(=O)[nH]1)C1(CCCCC1)Cc1ccccc1-2	0	1	-15	-4	-3
CC(C)(C)C(=O)COC(=O)c1c2c(nc3ccccc13)CCC2	-5	-1	-8	39*	-4
O=[N+]([O-])c1ccc(S(=O)(=O)NCCN2CCOCC2)cc1	3	0	5	49*	5
CN(C)c1ccc(/C=N/NC(=O)C(O)(c2ccccc2)c2ccccc2)o1	1	-1	-8	3	33*
COCCNC(=O)C(c1ccc(C)o1)N(C(=O)C(=O)NC1CCCCC1)c1ccc(F)cc1 (stereo not given)	0	-1	1	34*	-6
COc1ccc(NC(=O)c2ccc3[nH]c(C)c(C)c3c2)cc1	-1	0	-6	-3	-25
CCN(Cc1nc2ccccc2c(=O)[nH]1)C(=O)c1cccc(S(=O)(=O)N2CCc3ccccc32)c1	1	0	-1	0	47*
O=C(NC1CCN(Cc2ccccc2)CC1)c1c(Cl)cccc1Cl	-3	0	-25	4	-6
COc1ccc(CNC(=O)C2(c3cccs3)CCOCC2)cc1	.	1	.	1	.
COc1ccc(/C=C2\CCCc3c2nc2ccccc2c3C(=O)O)cc1OC	.	184*	.	13	31*
CC(=O)N(C(C)=O)c1nc2nc(C)cc(C)n2n1	-4	-1	-1	10	102*
CCOC(=O)c1c(C)[nH]c(C)c1S(=O)(=O)NCC1CCN(Cc2ccccc2F)CC1	4	1	-20	-24	-3
Cc1nn(C)c(C)c1/C=N/NC(=O)CCn1cc([N+](=O)[O-])cn1	-2	0	-8	6	32*
NC(=O)c1ccsc1NC(=O)CN1C(=O)NC2(CCCCC2)C1=O	2	0	-2	-7	-4
Cc1ccc(-c2nc3c(c(=O)c4ccccc4n3C)c(=O)n2Cc2ccco2)cc1	4	4	8	12	36*
c1ccc(Cc2c[nH]c3ccccc23)cc1	6	0	-3	6	-6
Cn1c(CCC(=O)O)nc2cc(S(=O)(=O)N3CCCCC3)ccc21	6	0	-3	19	33*
COc1ccc(NC(=O)N2CCCCC2c2cccnc2)cc1 (stereo not given)	-1	-1	1	14	23
CCC(=O)Nc1ccccc1-c1nc2ccccc2n(C(C)C(=O)Nc2cccc(Cl)c2C)c1=O (stereo not given)	.	0	.	-1	.
O=C(Cn1cnc2c(nc3n2CCCCC3)c1=O)Nc1ccc(F)c(Cl)c1	.	1	.	1	.
O=C(NC(=S)Nc1ccc2oc(=O)ccc2c1)c1cccc(Cl)c1	-4	0	-7	-2	30*
COc1cccc(C(=O)NN2c3ccccc3CCc3ccccc32)c1	4	-4	4	2	51*
CCOC(=O)c1c(C)oc2c1c(CN1CCN(CCO)CC1)c(O)c1ccccc12	6	0	22	7	-10
COc1cc(CCCN[C@H](CN)Cc2ccccc2)cc(OC)c1OC	-4	-2	-23	14	-2
